# High-throughput results as filed in PubChem BioAssay.
# RORgamma inh – qHTS for inhibitors of ROR gamma transcriptional activity. Potency, µM (series often up to 53.6 µM), inactives show at the highest dose activity change, negative = inhibition, usual class: inhibitors. AID 2551, 2010. Nuclear receptor ROR-gamma (Mus musculus), P51450. Drosophila S2 Gal4-RORgamma UAS-luciferase reporter, 20 h. 310,000 compounds, 5.4% hits; note: % is set by controls: 0 for no effect and ±100 for the full control effect; nearly all actives have a fitted effect of over 60% in size
# Target sequence (P51450 whole entry, looked up, the tested form may be a part): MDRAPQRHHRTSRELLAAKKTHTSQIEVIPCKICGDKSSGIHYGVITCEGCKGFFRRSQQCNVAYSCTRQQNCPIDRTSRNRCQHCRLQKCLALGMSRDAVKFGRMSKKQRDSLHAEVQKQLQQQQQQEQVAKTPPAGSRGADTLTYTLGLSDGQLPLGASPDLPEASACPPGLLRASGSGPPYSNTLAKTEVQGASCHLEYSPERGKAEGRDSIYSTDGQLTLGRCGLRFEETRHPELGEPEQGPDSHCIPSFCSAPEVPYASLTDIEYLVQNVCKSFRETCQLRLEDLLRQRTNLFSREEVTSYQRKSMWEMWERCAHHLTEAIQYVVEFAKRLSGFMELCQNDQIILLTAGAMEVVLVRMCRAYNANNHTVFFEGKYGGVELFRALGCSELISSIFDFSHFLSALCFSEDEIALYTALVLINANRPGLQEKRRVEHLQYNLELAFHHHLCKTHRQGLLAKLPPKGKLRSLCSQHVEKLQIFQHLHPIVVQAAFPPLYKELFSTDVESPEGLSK
#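 Luciferase reporter read in Schneider cells carrying Gal4-RORγ (mouse) and UAS-Photinus luciferase; cells given compound 1 h before 700 uM copper sulfate induction, then incubated 20 h at ambient temperature.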
# ELG1 repair inh – qHTS screen for small molecules that inhibit ELG1-dependent DNA repair in human embryonic kidney (HEK293T) cells expressing luciferase-tagged ELG1; HEK293T ELG1-luciferase reporter, luminescence, 16 h; DNA damage induced by 5-fluorouridine; Potency, µM (series often up to 46.1 µM), for inactives: top-dose activity change, negative = inhibition, usual class: inhibitors; 330,000 compounds, 2.3% hits; note: % is set by controls: 0 for no effect and ±100 for the full control effect; nearly all actives have a fitted effect of over 55% in size
#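 HEK293T cells expressing luciferase-tagged ELG1 (2,000/well) received 5-Fluorouridine plus compound or DMSO for 16 hr at 37 °C. Luciferase was read by ONE-Glo luminescence after 30 min at room temperature.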
# Gal4-VP16 FLuc – VP16 counterscreen qHTS for inhibitors of ROR gamma transcriptional activity; Drosophila S2 Gal4-VP16 UAS-luciferase, luminescence, 20 h; Potency, µM (top dose mostly 53.6 µM), for inactives: top-dose activity, negative = inhibition, usual class: inhibitors; 310,000 compounds, 3.5% hits;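 note: Gal4-VP16 expression switched on by copper sulfate through the metallothionein promoter; % is set by controls: 0 for no effect and ±100 for the full control effect; nearly all actives have a fitted effect of over 50% in size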
# SW480 rerep – A quantitative high throughput screen for small molecules that induce DNA re-replication in SW480 colon adenocarcinoma cells; SW480 DNA re-replication, Hoechst DNA content imaging, 48 h; Potency, µM (doses to about 46.1 µM), without a hit: at the highest dose re-replication activation, most hits filed as activators; 340,000 compounds, 1.8% hits; note: % of control where 0% means no effect; nearly all actives have a fitted effect of over 55% in size
#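 DNA re-replication was detected as more nuclei of elevated Hoechst intensity after 48 hr exposure to compound (23 nL pinned per well of 250 cells).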
# MCF10A rereplic – A quantitative high throughput screen for small molecules that induce DNA re-replication in MCF 10a normal breast cells; MCF 10A DNA re-replication, Hoechst nuclear intensity, 48 h; Potency, µM (titrated, usually from 46.1 µM), for inactives: top-dose activity, positive = re-replication, actives largely listed as activators; 350,000 compounds, 2.9% hits; AID 624296, 2012; note: % of control where 0% means no effect; nearly all actives have a fitted effect of over 50% in size
# * marks the source's active call; other numbers are inactive results; ? = inconclusive; / = not tested or not shown; ! = not confirmed by another sample; [ ] = remark or other dose. In the library only some 10% were active in any assay of this set; here they are far more common. Calls come from the whole dose curve; as a rule, active = well fitted curve in the direction sought with a large enough effect; inconclusive = small, poorly fitted or top-dose-only effect, or another doubt; inactive = no such curve, though single readings can be large; an effect the other way counts as inactive or inconclusive. Potency is the fitted concentration of half-maximal effect.
SMILES,RORgamma inh,ELG1 repair inh,Gal4-VP16 FLuc,SW480 rerep,MCF10A rereplic
CC(c1ccccc1)n1c(-c2ccncc2)n[nH]c1=S (stereo unspecified),?,7.4%,?,-6.9%,14.3%
CCCOc1ccc(C(=O)C(CN2CCOCC2)c2ccccc2)cc1 (stereo unspecified),12.6µM*,?,?,11.2µM*,17.8µM*
Cc1ccc(NC(=O)C2(c3cccs3)CCOCC2)cc1C,22.1%,-6.6%,15.8%,-5.1%,0.1%
COc1cccc(/C=C2\SC(=S)N(CCCC(=O)Nc3ccc(C(=O)O)cc3)C2=O)c1,-7.8%,14.6%,-6.0%,23.7%,6.9%
Cc1ccc(OCCCOc2cccc3cccnc23)cc1C,14.1µM*,?,?,9.5%,25.3%
Cc1ccnc(NC(=O)c2ccccc2NC(=O)c2ccc(Cl)cc2Cl)c1,?,-9.2%,12.6µM*,4.61µM*,6.51µM*
OCCNCc1ccc(OCc2ccc(Cl)cc2Cl)cc1,12.6µM*,?,-2.1%[10 µM],4.11µM*,?
CC(=O)c1cc(CN2CCN(C(C)C)C(CCO)C2)cs1 (stereo unspecified),2.3%,4.6%,-7.4%,?,-22.5%
O=C(NOC(=O)c1ccccc1Cl)c1cccs1,-9.8%,9.6%,-2.7%,-16.4%,-1.3%
C=CCOc1ccc(Br)cc1CNCCCN1CCOCC1,-3.4%,8.8%,-3.0%,0.2%,-0.4%
O=C(COc1ccc(F)cc1)Nc1nccs1,10µM*,?,-8.8%,-8.8%,0.1%
CCOC(=O)c1cnc2ccc(OCC)cc2c1N1CCN(c2ccccc2OC)CC1,-26.2%,14.6µM*,11.9%,-6.3%,18.4µM*
CCOC(=O)N/N=C/c1c(C)nn(-c2cccc(C(F)(F)F)c2)c1Cl,?,18.4µM*,-7.0%,5.8µM*,2.59µM*
Cc1cccc(/C=N/n2c(-c3ccncc3)n[nH]c2=S)c1,11.2µM*,-14.1%,?,15.7%,?
Cc1cc(NC(=O)CSc2ncnc3ccccc23)no1,7.94µM*,1.5%,-6.8%,-2.8%,2.3%
O=C(NCc1ccc(F)cc1)c1c2c(nc3ccccc13)CCN(Cc1ccccc1)C2,?,0.8%,-9.8%,-4.8%,-6.6%
CCCCCc1ccc(CC(=O)N2CCOCC2)cc1,37.7%,8.5%,-1.6%,-72.2%,26.4%
COc1cc(C(=O)OCC(=O)NC2CCCCC2)cc(OC)c1OC,/,?,/,?,5.8%
Cc1ccc2nc(NC(=O)c3ccc(OCC4CCCO4)cc3)sc2c1 (stereo unspecified),4.47µM*,?,?,-1.6%,20.6%
c1ccc(-c2nc(N3CCCCC3)nc3ccccc23)cc1,135.7%,15.2%,-18.7%,?,?
COc1cccc2[nH]c3c(N4CCc5ccccc5C4)ncnc3c12,15.7%,13µM*,-1.2%,-1.7%,?
COc1ccc(S(=O)(=O)Nc2ccc(OCC(=O)O)cc2)c2ccccc12,10.8%,-14.5%,0.4%,1.2%,-0.2%
N[C@@H](Cc1cc(I)c(Oc2ccc(O)c(I)c2)c(I)c1)C(=O)O,?,-0.4%,5.2%,-7.5%,20.6µM*!
O=C(NC(=S)NCCc1ccccn1)c1ccco1,?,?,11.5%,?,?
CC(C)COc1ccc(C(=O)OCCN2CCCCC2)cc1,18.8%,16.3%,-11.3%,-2.6%,?
SMILES,RORgamma inh,ELG1 repair inh,Gal4-VP16 FLuc,SW480 rerep,MCF10A rereplic
COC(=O)N/N=C/c1cc(C)n(-c2ccccc2)c1C,16.0%,?,-3.0%,-75.3%,1.3%
CCN(CC)c1ccc(/C=N/Nc2nc(C)cc(=O)[nH]2)c(O)c1,5.01µM*,?,3.16µM*,?,8.2µM*
CC1(C)C(=O)Nc2ccccc2N1C(=O)COC(=O)c1cc([N+](=O)[O-])ccc1N,21.3%,?,-13.4%,-15.6%,6.3%
CCNc1c(NS(=O)(=O)c2ccc(OC)cc2)c(=O)oc2ccccc12,11.9%,11.2%,-9.1%,0.6%,4.0%
O=C(/C=C/Nc1ccccc1)c1ccccc1,-6.1%,?,4.9%,0.7%,?
CCC1=NN(C(=O)COc2ccccc2C)C(O)(c2ccncc2)C1 (stereo unspecified),3.98µM*,2.5%,?,-10.7%,-3.7%
CC(=O)N1N=C(c2ccc(NS(=O)(=O)c3ccccc3)cc2)CC1c1ccco1 (stereo unspecified),/,-16.5%,/,11.6µM*,?
Cc1ccsc1/C=N/NC(=O)CNC(=O)c1ccc(S(=O)(=O)N2CCOCC2)cc1,-0.8%,9.1%,-8.3%,-1.6%,4.9%
Cc1cc(N2CCOCC2)nc(NCc2ccccc2)n1,7.0%,?,?,0.5%,7.31µM*
COc1ccccc1NC(=O)Nc1nnc(C(C)c2ccccc2)s1 (stereo unspecified),37.0%,24.8%,14.4%,?,23.1µM*
Cc1nc(NC2CCCCC2)c2nc(-c3ccccc3)n(CCCN(C)C)c2n1,-35.4%,/,-1.2%,/,/
COc1ccc(Oc2nc(-c3ccccn3)ncc2OC)cc1,7.08µM*,-28.2%,-19.7%,-6.9%,-9.3%
Cc1nc2nc(-c3ccccc3)cn2nc1C,10µM*,/,?,?,11.0%
Cc1nn(Cc2ccc(Cl)cc2)c(C)c1NC(=O)c1cc(-c2ccco2)on1,40.4%,?,-1.3%,3.6%,23.1µM*
C=CCN(CC=C)C(=O)c1c(OC)cccc1OC,22.4%,-6.9%,-6.9%,1.3%,-6.1%
COCc1cc(C)nc(N/N=C/c2ccc(-c3cc(C(=O)O)ccc3Cl)o2)c1C#N,6.2%,2.8%,3.2%,/,/
CC1=CC(C)(C)n2c(O)c(N=NC(N)=S)c3cc(C)cc1c32,0.794µM*,11.7%,1.78µM*,16.4µM*,?
CC(C)(C)OC(=O)C(C)(C)O/N=C(\C(=O)O)c1csc(N)n1,-1.1%,-4.0%,-3.1%,-6.9%,-1.7%
COc1ccc(N2CSC3=C(C#N)C(c4cccc(OC)c4OC)CC(=O)N3C2)cc1 (stereo unspecified),-44.8%,?,0.9%,-4.1%,-0.7%
